Screens as filed in PubChem BioAssay.
PLK1 PBD inh = PLK1 (human) polo-box domain binding inhibition. Potency, µM, without a hit: max response, negative = inhibition, usual class: inhibitors. hit rate 2.8% among 360,000. AID 720504. Plk1 PBD binding of FITC phosphopeptide, fluorescence polarization; further: series mostly up to about 57 µM; on the % scale 0 is the no-effect control and ±100 the full control effect; nearly all actives have a fitted effect of over 65% in size
BAZ2B inh = blocks human BAZ2B | hit rate 4.4% among 360,000 | Q9UIF8 | AlphaScreen BAZ2B-H3K14Ac peptide displacement | Potency, µM (titrated, usually from 114 µM), for inactives: top-dose activity change, negative = inhibition, actives largely listed as inhibitors; further: on the % scale 0 is the no-effect control and ±100 the full control effect; nearly all actives have a fitted effect of over 60% in size
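Multi-concentration screen (max 110 uM) measuring displacement of acetylated histone H3 peptide from BAZ2B by AlphaScreen, using 50 nM protein, 50 nM peptide and 10 ug/mL streptavidin donor plus Ni-chelate acceptor beads.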
G9a block = blocks human histone lysine methyltransferase G9a; Potency, µM (series often up to 102 µM), inactives show top-dose activity, negative = inhibition, hits mostly inhibitors; Q96KQ7; hit rate 8.8% among 350,000; G9a H3K9 monomethylation, AlphaScreen, 2 h; further: on the % scale 0 is the no-effect control and ±100 the full control effect; nearly all actives have a fitted effect of over 75% in size
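AlphaScreen read-out: biotin-H3K9 peptide (500 nM) methylation by 20 nM enzyme with 20 uM SAM, 2 h at room temperature after 15 min compound preincubation; anti-monomethyl H3K9 antibody plus donor/acceptor beads, 10 min dark.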
HP1b chromo inh = inhibitors of HP1-beta chromodomain binding to methylated histone tails | P83916 | AlphaScreen HP1-beta / biotin-H3K9me3 peptide binding | hit rate 0.56% among 390,000 | Potency, µM (series often up to 114 µM), inactives show at the top dose activity change, negative = inhibition, hits mostly inhibitors; further: nearly all actives have a fitted effect of over 70% in size
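Compound inhibition of the preformed complex between 50 nM HP1-beta and 50 nM biotinylated H3K9me3 peptide was read by AlphaScreen. Buffer was PBS pH 7.4 with 0.01% Tween-20. Incubations ran 30 min at room temperature, with 10 ug/mL donor/acceptor beads.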
Sfp inh = Sfp phosphopantetheinyl transferase inhibition; Potency, µM, inactives show largest response in the series, negative = inhibition, actives largely listed as inhibitors; Biochemical Sfp PPTase activity, qHTS; AID 1490; hit rate 3.5% among 310,000;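 further: the enzyme is Sfp with the accession as filed and its product quenches rhodamine fluorescence; 0% = enzyme reaction without inhibitor and -100% = no enzyme wells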
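Step 1, compound plus 15 nM Sfp-PPTase, 15 min, room temperature. Step 2, add rhodamine-CoA (5 uM) and BHQ-2-YbbR (12.5 uM). Step 3, read 525/598 nm fluorescence at 0 and 30 min.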
JMJD2A Tudor = blocks the human JMJD2A Tudor domain | AlphaScreen JMJD2A-Tudor / H3K4me3 peptide binding | Potency, µM (highest dose often 114 µM), without a hit: top-dose activity change, negative = inhibition, hits mostly inhibitors | hit rate 4.4% among 390,000; further: on the % scale 0 is the no-effect control and ±100 the full control effect; nearly all actives have a fitted effect of over 50% in size
Target sequence (O75164 whole entry, looked up, the tested form may be a part): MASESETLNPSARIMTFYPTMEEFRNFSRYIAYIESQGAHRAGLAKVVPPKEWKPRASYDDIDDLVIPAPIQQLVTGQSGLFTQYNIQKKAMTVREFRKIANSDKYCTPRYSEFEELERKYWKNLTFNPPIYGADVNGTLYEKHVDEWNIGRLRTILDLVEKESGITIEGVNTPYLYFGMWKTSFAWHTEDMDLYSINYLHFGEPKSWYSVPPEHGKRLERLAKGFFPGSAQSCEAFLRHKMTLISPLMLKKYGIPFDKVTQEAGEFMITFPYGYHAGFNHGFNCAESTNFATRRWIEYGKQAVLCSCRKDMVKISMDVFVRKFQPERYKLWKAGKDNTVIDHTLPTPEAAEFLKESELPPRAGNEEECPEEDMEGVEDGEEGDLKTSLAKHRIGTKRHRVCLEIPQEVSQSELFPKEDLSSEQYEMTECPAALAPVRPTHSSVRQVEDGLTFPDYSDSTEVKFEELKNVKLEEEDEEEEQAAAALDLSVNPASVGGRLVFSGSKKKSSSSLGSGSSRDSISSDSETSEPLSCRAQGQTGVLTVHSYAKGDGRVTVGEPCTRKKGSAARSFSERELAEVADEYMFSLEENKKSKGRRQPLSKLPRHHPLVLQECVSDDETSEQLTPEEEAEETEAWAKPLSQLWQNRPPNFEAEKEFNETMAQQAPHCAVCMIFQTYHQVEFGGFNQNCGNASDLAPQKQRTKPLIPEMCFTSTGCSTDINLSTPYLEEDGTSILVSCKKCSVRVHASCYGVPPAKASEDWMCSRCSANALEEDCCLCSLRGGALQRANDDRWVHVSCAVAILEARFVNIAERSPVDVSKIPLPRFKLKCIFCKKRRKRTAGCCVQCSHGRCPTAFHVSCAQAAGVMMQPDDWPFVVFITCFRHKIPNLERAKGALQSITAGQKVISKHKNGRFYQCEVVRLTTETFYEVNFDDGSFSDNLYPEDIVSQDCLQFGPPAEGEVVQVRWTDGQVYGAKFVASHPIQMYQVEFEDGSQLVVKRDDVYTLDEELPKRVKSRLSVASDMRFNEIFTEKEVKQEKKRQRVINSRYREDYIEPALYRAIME
* marks the source's active call; other numbers are inactive results; ? = inconclusive; / = no result shown; [ ] = dose if it differs, or a comment. Compounds with a hit are over-represented: about 12% of the library has one in this group of screens. The call rests on the fitted dose curve; in most records, active means well fitted curve in the direction sought with a large enough effect; inconclusive means small, poorly fitted or top-dose-only effect, or another doubt; inactive means no such curve, though single readings can be large; an effect the other way counts as inactive or inconclusive. Potency means the concentration at half of the fitted maximal effect.

SMILES	PLK1 PBD inh	BAZ2B inh	G9a block	HP1b chromo inh	Sfp inh	JMJD2A Tudor
CCOc1cc(C(=S)N2CCCCC2)ccc1OS(=O)(=O)c1ccc(Br)cc1	-2.3%	3.7%	-15.6%[59 µM]	15.4%	16.5%	-14.9%
CCOC(=O)c1cnc2oc3ccccc3n2c1=O	-16.4%	17.9%	/	-17.4%	9.5%	-15.9%
CCCCOC(=O)Nc1ccc(S(=O)(=O)Nc2ncccn2)cc1	-4.3%	-1.4%	/	38.4%	-6.8%	-5.2%
CCOC(=O)C(=NCCCN1CCOCC1)NNc1cccc(C(F)(F)F)c1	-12.8%	?	50.1µM*	-17.6%	-13.2%	-32.9%
Cc1ccc2[nH]c(=O)c(COC(=O)c3cccs3)cc2c1	-7.2%	5.9%	16.3%[59 µM]	8.1%	8.9%	-11.8%
COc1ccc(C(=O)Nc2ccc3c(c2)n(C)c(=O)n3C)cc1OC	-3.1%	56.2µM*	-1.9%	31.5%	13.5%	-16.7%
O=C1[C@H]2[C@H]3[C@H](O)[C@H](O)C/C(=N/OCc4ccccc4)[C@@H]3CC[C@@H]2C(=O)N1C1CCCCC1	/	/	/	/	-5.9%	/
Cn1cc(SCC(=O)N2CCOCC2)c2ccccc21	-8.1%	34.5%	-29.6%[59 µM]	37.4%	-5.4%	-8.2%
CCOC(=O)C1=C(CC)Nc2ccccc2N/C1=N\S(=O)(=O)c1cc(Br)ccc1Br	21.2µM*	?	0.6%[59 µM]	-13.2%	10.8%	?
Cc1c(NC(=S)NC(NC(=O)CC(C)C)C(Cl)(Cl)Cl)c(=O)n(-c2ccccc2)n1C (centres undefined)	0.8%	7.7%	?	27.9%	9.9%	?
COC(=O)c1scc(C)c1NC(=O)/C=C/C(=O)O	4.8%	-4.4%	1.78µM*	38.3%	12.6µM*	11.5%
c1ccc(C(CN2CCOCC2)c2ccccc2)cc1	-11.1%	?	25.1µM*	?	-14.9%	3.98µM*
O=C(CN1C(=O)CCC1=O)NNc1ccc2ccccc2c1	-20.6%	-16.2%	8.91µM*	31.6%	1.4%	-20.4%
CSc1ncc2c(n1)-c1ccccc1N(Cc1ccc(Cl)cc1)S2(=O)=O	/	9.9%	-4.9%[59 µM]	68.8%	/	15.9%
COc1cccc(Cn2c(CNC(=O)Cc3cccc(C)c3)nc3cccnc32)c1	/	-1.3%	2.3%[59 µM]	10.8%[57 µM]	/	-12.3%
COc1ccc(Cl)cc1NC(=O)CN(C)S(=O)(=O)c1ccc2c(c1)CCCN2C(C)=O	/	3.0%	-31.2%[59 µM]	25.8%[57 µM]	/	-11.3%
COC(=O)N1C(/C=C/c2ccc3c(c2)OCO3)=Cc2ccccc2C1CC(C)=O (centres undefined)	/	/	/	/	-1.9%	/
O=C(O)c1cccc(Cn2c(Cl)c(/C=N/NC(=O)c3cc4ccccc4cc3O)sc2=O)c1	26.7µM*	25.1µM*	10µM*	?	?	79.4µM*
CCN(CC)CCNC(=O)C1CCN(c2nn3cc(-c4ccc(F)cc4)nc3s2)CC1	/	-28.8%	?	0.5%	/	-30.0%
CCN1/C(=C2\SC(=S)N(Cc3ccccc3)C2=O)Sc2ccccc21	-2.4%	1.8%	17.8%[59 µM]	56.7%	-2.7%	1.9%
CC(C)NC(=O)c1onc(CSc2ccc(F)c(F)c2)c1C(=O)O	23.8µM*	?	50.9%[0.501 µM]	21.6%	79.4µM*	79.4µM*
CC(Sc1nnc(-c2ccc(O)cc2)o1)C(=O)Nc1cccc2ccccc12 (centres undefined)	-25.3%	-30.2%	12.6µM*	-3.7%	-11.7%	-18.9%[57.1 µM]
CCCN1CCN(c2nnc(-n3cccc3C(=O)Nc3cc(Cl)ccc3C)s2)CC1	/	?	?	11.7%	/	?
C=C1Nc2ccccc2C(=O)N1c1ccc(C(=O)N2CCN(C(=O)c3ccco3)CC2)cc1	/	/	/	40.1%	/	0.0%
O=C(Nc1ccc(S(=O)(=O)Nc2cnc3ccccc3n2)cc1)c1ccccc1Br	-5.4%	-5.4%	1.2%[59 µM]	1.5%	14.4%	-11.6%
SMILES	PLK1 PBD inh	BAZ2B inh	G9a block	HP1b chromo inh	Sfp inh	JMJD2A Tudor
Cc1cccc(CNC(=O)c2ccc(Cn3c(SCc4ccccc4)nc4cccnc43)cc2)c1	/	2.8%	-20.8%[59 µM]	50.3%	/	-15.8%
CCN1CCN(c2ccc(S(=O)(=O)N3CCCCC3)cc2NC(=O)c2sccc2C)CC1	-6.1%	?	2.24µM*	9.1%	/	-29.0%
O=[N+]([O-])c1cccc(CSC2=NCCN2S(=O)(=O)c2ccccc2)c1	-1.2%	?	/	2.7%	4.4%	-28.0%
[O-]C1=N/[N+](=C/c2ccccc2)CC1	-10.2%	-26.2%	14.1µM*	39.3%	-0.1%	-9.8%
CC(=O)c1cc(CC=C(C)C)c(O)c(CC=C(C)C)c1O	-0.5%	-0.3%	55.5%[12.7 µM]	47.4%	14.0%	22.4%
O=C(c1cc(Br)c(Br)s1)N1CCOCC1	-6.7%	6.8%	1.4%[12.7 µM]	22.0%	/	-8.3%
O=[N+]([O-])c1cccc(/C=N/Nc2cc(Cl)nc(-c3ccccc3)n2)c1	1.4%	-31.9%	-3.8%	24.4%	-4.2%	-1.1%
Clc1ccc(SCCCCN2CCOCC2)cc1	1.1%	31.6µM*	3.98µM*	39.8µM*	-36.0%	5.62µM*
COc1cc(/C=C2/SC(=S)N(c3ccccc3)C2=O)ccc1Oc1nc(N2CCOCC2)nc(N2CCOCC2)n1	4.6%	-8.7%	-7.0%	-15.6%	?	-35.4%
NC(=S)NNC(=O)Nc1cccc(Cl)c1	-7.0%	3.9%	8.91µM*	25.8%	14.2%	?
